Assay results published in PubChem BioAssay (Tox21).
Results filed as inconclusive are left out. A call without a number means that no potency is given here. Activity calls are given as the source filed them. Unless noted, calls follow the shape of the dose curve; as a rule, active = well fitted curve in the direction sought with a large enough effect in the repeat runs; inconclusive = weak or mixed curves; inactive = no such curve, though single readings can be large; an effect the other way counts as inactive or inconclusive.

Columns and labels:
[1] = A CellTox Green Cytotoxicity Assay to monitor cytotoxicity in HEK293 cells - 32 hour (AID 1224881); also: nearly all actives have a fitted effect of over 40% in size
Summary of the method: (§1)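 Tox21 screen in HEK293: membrane-impermeant cyanine dye fluoresces on binding dead-cell DNA; compound pinned 5 h post-seeding, plates held at 37 C, signal read repeatedly through 40 h.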

[2] = A CellTox Green Cytotoxicity Assay to monitor cytotoxicity in HepG2 cells - 32 hour (AID 1224883); also: nearly all actives have a fitted effect of over 50% in size
Summary of the method: (§2)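 Measurements at 0, 8, 16, 24, 32 and 40 h of treatment captured CellTox Green fluorescence in HepG2 cells that had been co-plated with reagent and preincubated 5 h at 37 C/5% CO2.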

[3] = A CellTox Green Cytotoxicity Assay to monitor cytotoxicity in HEK293 cells - 8 hour (AID 1224884); also: nearly all actives have a fitted effect of over 35% in size
Summary of the method: as §1

[4] = qHTS RealTime-Glo MT Cell Viability Assay in HepG2 cells - 16 hour (AID 1224885); also: nearly all actives have a fitted effect of over 50% in size
Summary of the method: (§3)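 Viability was tracked continuously by NanoLuc luminescence from prosubstrate reduced by living HepG2 cells, at successive time points over 40 h of compound exposure. Cells with reagent were preincubated 5 h at 37 °C before compound addition.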

[5] = qHTS RealTime-Glo MT Cell Viability Assay in HEK293 cells - 24 hour (AID 1224886); also: top concentration of the series differs between compounds; nearly all actives have a fitted effect of over 50% in size
Summary of the method: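 Viability tracked continuously by luminescence as live cells reduce a prosubstrate for NanoLuc; HEK293 cells preincubated 5 h, compound-treated at 37 C, and read at 0, 8, 16, 24, 32 and 40 h.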

[6] = qHTS RealTime-Glo MT Cell Viability Assay in HEK293 cells - 8 hour (AID 1224887); also: top concentration of the series differs between compounds; nearly all actives have a fitted effect of over 50% in size
Summary of the method: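 HEK293 + NanoLuc + prosubstrate, 600 cells/well; 5 h, 37 C/5% CO2; compound 23 nL in DMSO by pintool; 37 C; luminescence read at 0, 8, 16, 24, 32 and 40 h time points.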

[7] = qHTS RealTime-Glo MT Cell Viability Assay in HepG2 cells - 0 hour (AID 1224889); also: nearly all actives have a fitted effect of over 50% in size
Summary of the method: as §3

[8] = A CellTox Green Cytotoxicity Assay to monitor cytotoxicity in HepG2 cells - 8 hour (AID 1224890); also: nearly all actives have a fitted effect of over 45% in size
Summary of the method: as §2

[9] = qHTS assay to identify small molecule antagonists of the estrogen receptor alpha (ER-alpha) signaling pathway using the BG1 cell line in the presence of 0.1 nM 17-beta-estradiol - cell viability counter screen (AID 1259241); also: nearly all actives have a fitted effect of over 40% in size
Summary of the method: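 Cytotoxicity counter-screen: live-cell protease activity measured by fluorescence (30 min reagent step) in the same wells. Cells were VM7Luc4E2 with endogenous ER-alpha and ERE-driven luciferase, treated 22 hr at 37C alongside 0.1 nM 17beta-estradiol final.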

[10] = qHTS assay to identify small molecule antagonists of the androgen receptor (AR) signaling pathway using the MDA cell line in the presence of 0.5 nM R1881 - cell viability counter screen (AID 1259242); also: nearly all actives have a fitted effect of over 45% in size
Summary of the method: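 Concentration-response screen of compounds for toxicity in MDA-kb2 reporter cells: 16 hr at 37C with 0.5 nM R1881, endpoint live-cell protease fluorescence measured in the reporter wells.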

[11] = molecular target: Estrogen receptor (Homo sapiens) (UniProt P03372); assay: qHTS assay to identify small molecule antagonists of the estrogen receptor alpha (ER-alpha) signaling pathway using the BG1 cell line in the presence of 0.1 nM 17-beta-estradiol (AID 1259244); also: nearly all actives have a fitted effect of over 50% in size; also: potency is read from the fitted curve at half-maximal effect
Chain of Estrogen receptor (Homo sapiens) (P03372 whole entry, looked up): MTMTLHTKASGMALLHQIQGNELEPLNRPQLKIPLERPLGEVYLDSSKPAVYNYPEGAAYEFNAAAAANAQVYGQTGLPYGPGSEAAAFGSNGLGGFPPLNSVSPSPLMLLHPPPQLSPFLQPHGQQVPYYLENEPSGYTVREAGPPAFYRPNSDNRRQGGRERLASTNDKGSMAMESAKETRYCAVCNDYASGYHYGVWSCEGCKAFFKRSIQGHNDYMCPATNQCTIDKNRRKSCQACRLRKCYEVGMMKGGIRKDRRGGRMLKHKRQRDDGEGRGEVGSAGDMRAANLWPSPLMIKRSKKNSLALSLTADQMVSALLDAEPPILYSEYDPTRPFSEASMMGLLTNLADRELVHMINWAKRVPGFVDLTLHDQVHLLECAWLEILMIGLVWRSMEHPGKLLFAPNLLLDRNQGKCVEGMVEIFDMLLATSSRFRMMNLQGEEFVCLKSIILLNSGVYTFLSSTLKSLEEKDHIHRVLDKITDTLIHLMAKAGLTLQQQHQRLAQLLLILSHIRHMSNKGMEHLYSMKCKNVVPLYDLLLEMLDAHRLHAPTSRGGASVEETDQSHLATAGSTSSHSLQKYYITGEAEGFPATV
Summary of the method: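 Compounds were tested against 0.1 nM (final) 17beta-estradiol in VM7Luc4E2 cells, which express full-length ER-alpha and an ERE-luciferase reporter; luminescence was recorded following 22 h exposure.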

[12] = qHTS assay to identify small molecule HDAC inhibitors (AID 1259364);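 also: wild-type HCT-116 cells with endogenous class I/II HDAC activity; top concentration of the series differs between compounds; nearly all actives have a fitted effect of over 45% in size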
Summary of the method: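 Screening used wild-type human colon HCT-116 cells incubated overnight, dosed with compounds for 2 hours, and assayed with a homogeneous luminogenic HDAC I/II reagent for 30 minutes at room temperature.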

[13] = qHTS assay to identify small molecule HDAC inhibitors - cell viability counter screen (AID 1259365)
Summary of the method: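 CellTiter-Glo luminescence (30 min, room temperature) reported viability after a 2 h compound exposure at 37 C. Cells: wild-type HCT-116, 1,500 per well, seeded the night before.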

[14] = qHTS assay to identify small molecule agonists of the sonic hedgehog signaling (Shh) pathway - cell viability counter screen (AID 1259366); also: nearly all actives have a fitted effect of over 50% in size; also: potency is read from the fitted curve at half-maximal effect
Summary of the method: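 Cytotoxicity counter screen: CellTiter-Fluor reagent added after 23 h compound exposure, then 1 h at 37C and fluorescence read. Cells were 3T3 Gli1-Luc, seeded 2,000 per well and dosed 4 h post-plating.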

[15] = qHTS assay to identify small molecule agonists of the sonic hedgehog signaling (Shh) pathway (AID 1259368; calls by dose curve;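 also: NIH/3T3-derived 3T3Gli1-Luc cells carrying a stable Gli1-driven firefly luciferase reporter; series mostly up to about 92 µM; nearly all actives have a fitted effect of over 15% in size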)
Summary of the method: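 Hedgehog pathway agonism scored by increased firefly luciferase luminescence in 3T3Gli1-Luc cells treated 24 hr at 37 C; detection used a 30 min room-temperature reagent incubation.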

[16] = A CellTox Green Cytotoxicity Assay to monitor cytotoxicity in HEK293 cells - 16 hour (AID 1224888); also: nearly all actives have a fitted effect of over 35% in size
Summary of the method: as §1

[17] = molecular target: Androgen receptor (Homo sapiens) (UniProt P10275); assay: qHTS assay to identify small molecule antagonists of the androgen receptor (AR) signaling pathway using the MDA cell line in the presence of 0.5 nM R1881 (AID 1259243); also: nearly all actives have a fitted effect of over 50% in size
Chain of Androgen receptor (Homo sapiens) (P10275 whole entry, looked up): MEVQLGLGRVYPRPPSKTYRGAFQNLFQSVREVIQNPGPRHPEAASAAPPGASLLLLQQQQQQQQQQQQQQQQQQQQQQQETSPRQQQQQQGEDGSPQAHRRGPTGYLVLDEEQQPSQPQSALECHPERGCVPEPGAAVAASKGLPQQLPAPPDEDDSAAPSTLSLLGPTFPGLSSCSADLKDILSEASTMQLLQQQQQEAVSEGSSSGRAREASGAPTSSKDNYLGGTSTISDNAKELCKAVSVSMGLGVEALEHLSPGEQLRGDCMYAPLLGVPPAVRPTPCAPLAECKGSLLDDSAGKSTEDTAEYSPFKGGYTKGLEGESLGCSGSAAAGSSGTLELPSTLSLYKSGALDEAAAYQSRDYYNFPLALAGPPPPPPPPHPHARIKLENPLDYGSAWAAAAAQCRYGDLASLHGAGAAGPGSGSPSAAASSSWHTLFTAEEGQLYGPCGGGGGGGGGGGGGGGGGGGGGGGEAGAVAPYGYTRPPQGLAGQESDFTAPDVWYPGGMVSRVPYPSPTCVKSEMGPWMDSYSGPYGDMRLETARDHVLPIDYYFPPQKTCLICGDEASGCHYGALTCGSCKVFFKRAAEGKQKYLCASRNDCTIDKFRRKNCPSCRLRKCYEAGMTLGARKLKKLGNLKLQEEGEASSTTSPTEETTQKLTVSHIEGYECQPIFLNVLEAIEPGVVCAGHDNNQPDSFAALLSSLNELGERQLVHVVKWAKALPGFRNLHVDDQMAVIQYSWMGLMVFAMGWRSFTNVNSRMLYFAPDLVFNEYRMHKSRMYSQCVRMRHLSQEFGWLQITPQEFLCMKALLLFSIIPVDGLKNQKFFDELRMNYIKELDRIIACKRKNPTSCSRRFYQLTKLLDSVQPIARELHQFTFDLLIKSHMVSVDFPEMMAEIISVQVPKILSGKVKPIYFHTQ
Summary of the method: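 With R1881 held at 0.5 nM (final), compound effects on MMTV-luciferase expression in MDA-kb2 cells were scored by luminescence after a 16 hr, 37C incubation.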

[18] = qHTS assay to identify small molecule antagonists of the sonic hedgehog signaling (Shh) pathway - cell viability counter screen (AID 1259367); also: nearly all actives have a fitted effect of over 55% in size; also: potency is read from the fitted curve at half-maximal effect
Summary of the method: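 Conditioned medium drove Shh signaling in 3T3 Gli1-Luc cells exposed to compounds at 37C and 5% CO2. Viability was determined from CellTiter-Fluor fluorescence, with reagent incubated 1 hr after 23 hr of treatment.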

[19] = qHTS assay to identify small molecule phospholipidosis (PLD) inducers (AID 1259344; active = well fitted curve in the direction sought with a large enough effect; an effect the other way counts as inactive or inconclusive)
Summary of the method: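 After 4 h attachment on collagen I, HepG2 cells were dosed with compound alongside LipidTOX Red, kept 24 h at 37 C, fixed, and imaged for lamellar phospholipid pits.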

Row | Compound | Potency [1] | Potency [2] | Potency [3] | Potency [4] | Potency [5] | Potency [6] | Potency [7] | Potency [8] | outcome [9] | outcome [10] | Potency [11] | Potency [12] | outcome [13] | Potency [14] | outcome [15] | Potency [16] | Potency [17] | Potency [18] | outcome [19]
1 | Cc1coc2c1CCC(C)C2 (stereo not drawn) | inactive | inactive | inactive | inactive | inactive | inactive | inactive | inactive | inactive | inactive | inactive | inactive | inactive | inactive | inactive |  |  |  | 
2 | CCCCCCI | inactive |  | inactive | inactive | inactive | inactive | inactive |  |  | inactive | inactive | inactive | inactive | inactive | inactive | inactive | inactive |  | 
3 | CCN(CC)CCOC(=O)C(C)(c1ccccc1)c1ccccc1 | inactive |  | inactive | inactive | inactive | inactive | inactive | inactive | inactive | inactive |  | inactive | inactive | inactive | inactive | inactive |  | inactive | 
4 | CN1CCC(O)(c2ccc(F)cc2)C(C(=O)c2ccc(F)cc2)C1 (stereo not drawn) |  |  | inactive | inactive |  | inactive | inactive |  | inactive | inactive |  | inactive | inactive | inactive | inactive | inactive |  | inactive | inactive
5 | [Cl][Sn]([Cl])([Cl])[Cl] |  | inactive | inactive | inactive |  | inactive | inactive | inactive | inactive | inactive | inactive | inactive | inactive | inactive | inactive |  |  |  | 
6 | N#CCNCC#N | inactive | inactive | inactive | inactive | inactive | inactive | inactive | inactive | inactive | inactive | inactive | inactive | inactive | inactive |  |  |  | inactive | 
7 | CC1=C(C(=O)Nc2ccccc2)S(=O)(=O)CCO1 | inactive | inactive | inactive | inactive |  | inactive | inactive | inactive | inactive | inactive | 48.5 µM (active) | inactive | inactive | 21.7 µM (active) |  |  |  | 27.3 µM (active) | 
8 | CSc1ccc(C(=O)C(C)(C)N2CCOCC2)cc1 | inactive | inactive | inactive | inactive |  | inactive |  | inactive | inactive | inactive |  | inactive | inactive | inactive | inactive | inactive |  | inactive | 
